Compound activity deposited in PubChem by National Center for Advancing Translational Sciences (NCATS).
ALDH1A1 inh-1 = ALDH1A1 (human) enzyme inhibition; 7.3% of 220,000 active; AID 1030; Potency, µM (top dose mostly 75.3 µM), for inactives: at the top dose activity, negative = inhibition, most hits filed as inhibitors; P00352; Purified ALDH1A1, NADH fluorescence, propionaldehyde substrate; active = well fitted inhibition curve with a large enough effect, not every such curve was filed as active; inconclusive = small, poorly fitted or top-dose-only effect, or another doubt; inactive = no such curve, though single readings can be large or run the other way;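 note: potency is the fitted concentration of half-maximal effect; plate controls were no enzyme wells and a reference inhibitor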
IMPase inh = membrane-permeable compound that blocks inositol monophosphatase | P97697 | CHO-M1 cells, IP1 accumulation, HTRF TR-FRET ratio | inhibition (IP1 accumulation), % at 46.1 µM | 120,000 tested, under 10 active | AID 901; active = well fitted curve in the direction sought with a large enough effect in the signal ratio, not every such curve was filed as active; inconclusive = small, poorly fitted or top-dose-only effect, or a change in a side signal; inactive = no such curve, though single readings can be large or run the other way; the % refers to the signal ratio;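 note: cells stimulated with carbachol in lithium chloride buffer; plate controls were DMSO basal wells for no effect and reference inhibitor wells for full effect; higher means more IMPase inhibition seen as more IP1 and lower FRET ratio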
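Elevated IP1 in lysates lowers TR-FRET signal (665/620 ratio and 620 channel reported). Cells were CHO-M1, given carbachol (50 uM as added) plus 50mM LiCl, pH 7.4, 30 min, 37C; compounds titrated up to 46 uM; AC50 by Hill equation.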
12-hLO inh = inhibitors of human 12-lipoxygenase (ALOX12) | 0.12% of 150,000 active | purified 12-hLO, xylenol orange hydroperoxide absorbance | Potency, µM (doses to about 57.1 µM), without a hit: top-dose activity change, negative = inhibition, usual class: inhibitors | AID 1452 | P18054; note: potency is the fitted concentration of half-maximal effect; % is set by controls: 0 for no effect and ±100 for the full control effect; nearly all actives have a fitted effect of over 55% in size
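Xylenol orange chromogenic assay: hydroperoxide from 12hLO oxidises Fe(II), giving red-shifted Fe(III)-XO absorbance. Conditions: 150 nM enzyme, 40 uM arachidonic acid, 25 mM Hepes pH 7.0, 0.01% Triton X-100, 30 min, room temperature.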
NPSR antag = antagonists of human neuropeptide S receptor cAMP signaling; Q6W5P4; CHO-NPSR cells, cAMP TR-FRET, antagonist mode; Potency, µM (highest dose often 38.3 µM), for the others: at the top dose activity change, negative = inhibition, most hits filed as inhibitors; 1% of 220,000 active; note: potency is the fitted concentration of half-maximal effect; % is set by controls: 0 for no effect and ±100 for the full control effect; nearly all actives have a fitted effect of over 50% in size
Target sequence (Q6W5P4 whole entry, looked up): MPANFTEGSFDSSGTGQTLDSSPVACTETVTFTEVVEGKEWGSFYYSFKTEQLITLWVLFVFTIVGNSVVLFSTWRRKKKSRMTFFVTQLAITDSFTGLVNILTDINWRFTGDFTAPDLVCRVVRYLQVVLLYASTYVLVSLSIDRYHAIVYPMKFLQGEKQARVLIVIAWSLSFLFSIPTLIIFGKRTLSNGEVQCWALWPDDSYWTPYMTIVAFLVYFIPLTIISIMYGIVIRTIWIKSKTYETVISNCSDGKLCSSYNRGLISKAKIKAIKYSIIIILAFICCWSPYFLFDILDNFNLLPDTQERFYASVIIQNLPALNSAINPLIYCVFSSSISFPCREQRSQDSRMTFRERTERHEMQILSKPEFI
HPGD inh = inhibitors of human 15-hydroxyprostaglandin dehydrogenase (HPGD); P15428; purified HPGD, NADH fluorescence kinetic, PGE2 substrate; Potency, µM, for the others: top-dose activity change, negative = inhibition, most hits filed as inhibitors; 4.3% of 150,000 active; AID 894; active = well fitted inhibition curve with a large enough effect, not every such curve was filed as active; inconclusive = small, poorly fitted or top-dose-only effect, or another doubt; inactive = no such curve, though single readings can be large or run the other way; note: potency is the fitted concentration of half-maximal effect; % is set by controls: 0 for no effect and ±100 for the full control effect
Target sequence (P15428 whole entry, looked up): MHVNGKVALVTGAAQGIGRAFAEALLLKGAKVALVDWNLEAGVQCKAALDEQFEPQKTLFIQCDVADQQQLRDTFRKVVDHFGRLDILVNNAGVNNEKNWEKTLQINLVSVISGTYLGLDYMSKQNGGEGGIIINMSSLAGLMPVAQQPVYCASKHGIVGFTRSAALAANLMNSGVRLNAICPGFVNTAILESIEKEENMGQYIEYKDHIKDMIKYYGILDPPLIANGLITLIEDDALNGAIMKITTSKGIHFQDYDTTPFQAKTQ
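NADH formation kinetics: reaction with 30 uM PGE2 and 1 mM NAD+ (final), 20 nM enzyme, Tris-HCl pH 8 with Tween 20, after 15 min compound preincubation at room temperature. Fluorescence change, last versus first of five reads.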
IMPase Li inh = membrane-permeable IMPase blocker, potentiated with lithium. CHO-M1 cells, IP1 TR-FRET (IP-One), carbachol + lithium. Potency, µM (top dose mostly 59.4 µM), without a hit: at the top dose activity, negative = IMPase inhibition, hits mostly inhibitors. 0.35% of 210,000 active. AID 1457;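 note: IP1 builds up when IMPase is blocked and the TR-FRET signal falls; potency is the fitted concentration of half-maximal effect; plate controls were basal vehicle for no effect and high inhibitor control for full effect; nearly all actives have a fitted effect of over 50% in size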
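CHO cells stably expressing M1 receptor (2000/well, cultured 16–30 h) treated 30 min at 37C with compound plus low lithium. Cytosolic IP1 by TR-FRET (665/620 ratio and 620 channel) after 10 min lysis; AC50 by Hill fit.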
ALDH1A1 inh-2 = Inhibits human ALDH1A1, confirmation and counter-screen; shares compounds with ALDH1A1 inh-1; Potency, µM (series often up to 57.1 µM), for inactives: at the highest dose activity change, negative = inhibition, most hits filed as inhibitors; 90% of 90 active; purified ALDH1A1, NADH fluorescence, propionaldehyde/NAD+; calls by dose curve
Active calls of the source: *; ? = inconclusive; nt = not tested or not shown; [ ] = dose if it differs, or a comment. Sampled rows, rich in hits. Any-hit rate of the full collection: about 8.9%. Unless noted, calls come from the whole dose curve; as a rule, active = well fitted curve in the direction sought with a large enough effect; inconclusive = small, poorly fitted or top-dose-only effect, or another doubt; inactive = no such curve, though single readings can be large; an effect the other way counts as inactive or inconclusive.

SMILES	ALDH1A1 inh-1	IMPase inh	12-hLO inh	NPSR antag	HPGD inh	IMPase Li inh	ALDH1A1 inh-2
CN(Cc1ccccc1)Cc1nc2c(c(=O)n(C)c(=O)n2C)n1CCCc1ccccc1	0.71µM*	25	-4%	?	-5%	21%[38.3 µM]	0.56µM*
Cc1nc2cc3ccccc3cc2n1C	?	nt	-4%	13%	-16%	11%	nt
CC(=O)N1c2ccc(S(=O)(=O)CCC(=O)O)cc2CC1C (centres undefined)	-7%	0	1%	-4%[46.1 µM]	-2%	-26%[38.3 µM]	nt
O=C(NC1CCS(=O)(=O)C1)c1sc2ccccc2c1Cl (centres undefined)	3%	nt	nt	19%	nt	-3%	nt
CC[C@H](C)[C@H](NC(=O)OCC1c2ccccc2-c2ccccc21)C(=O)O	0.45µM*	-5	-1%	nt	-3%	3%	1µM*
CCNC(=S)Nc1cc(OCC)c(NC(=O)c2ccco2)cc1OCC	?	-8	1%	-10%	-21%	6%	nt
Cc1ccc(NCCC(=O)c2cccc([N+](=O)[O-])c2)c(C)c1	0.13µM*	?	0%	-21%[46.1 µM]	-19%	1%	0.4µM*
COc1ccccc1-n1nnnc1SCC(=O)Nc1cc(C)on1	0.71µM*	6	4%	-2%[46.1 µM]	-8%	20%[38.3 µM]	0.89µM*
CCOC(=O)N1CCN(Cc2nc3c(c(=O)n(C)c(=O)n3C)n2Cc2ccccc2C)CC1	0.25µM*	11	-5%	-16%[46.1 µM]	-9%	3%[38.3 µM]	0.35µM*
CCN1C(=O)C(NC(C)=O)c2cc(Br)ccc21 (centres undefined)	?	-3	1%	2%[46.1 µM]	1%	-2%[38.3 µM]	nt
Cc1ccc(Sc2nc3c(c(=O)[nH]c(=O)n3C)n2CCc2ccccc2)cc1	0.63µM*	?	1%	-25%[46.1 µM]	-14%	30%[38.3 µM]	0.89µM*
O=C(OCc1nc2scc(-c3ccccc3)c2c(=O)[nH]1)c1cccc([N+](=O)[O-])c1	?	17	-2%	-1%[46.1 µM]	nt	nt	nt
CCOCCCNC(=O)CN(Cc1ccc(Cl)cc1)S(C)(=O)=O	14%	6	-1%	-6%[46.1 µM]	-1%	9%[38.3 µM]	nt
COc1cccc(NC(=O)Cn2c(=O)n(CCC(=O)NCc3ccco3)c(=O)c3ccccc32)c1	-1%	nt	nt	-11%	nt	4%	nt
COC(=O)Cn1cc(/C=C(/C#N)C(=O)N2CCOCC2)c2ccccc21	0%	nt	nt	-4%	nt	5%	nt
CC1(C)CC(=O)CC(C2(O)C(=O)N(Cc3ccccc3)c3ccccc32)O1 (centres undefined)	0.063µM*	8	0%	-1%	-23%	15%	0.32µM*
C=CCSc1n[nH]c(=O)n1-c1cccc(C(F)(F)F)c1	-4%	nt	nt	-6%	nt	nt	nt
COCCn1c(=O)[nH]c(=O)c2c1nc(-c1cc(Br)c3c(c1)OCO3)n2Cc1ccccc1	0.11µM*	nt	nt	-19%	nt	2%	0.079µM*
CN(C)/C=C1/C=C(c2ccccc2)OC1=O	?	7	-17%	-9%[46.1 µM]	-11%	29%[38.3 µM]	nt
c1ccc2nc3[nH]cnc3nc2c1	?	-5	-4%	2%[46.1 µM]	?	4%[38.3 µM]	nt
CCOC(=O)N1CCN(Cc2nc3c(c(=O)n(C)c(=O)n3C)n2CCC(C)C)CC1	0.22µM*	1	4%	-27%[46.1 µM]	-16%	5%[38.3 µM]	0.18µM*
COC(=O)c1ccc(NC(=O)CN2CCN(c3ccc(Cl)cc3)CC2)cc1	22µM*	-3	-3%	-16%[46.1 µM]	-28%	26%	nt
CCOC(=O)N1CCN(Cc2nc3c(c(=O)n(C)c(=O)n3C)n2CCCc2ccccc2)CC1	0.63µM*	12	-5%	-7%[46.1 µM]	3%	26%[38.3 µM]	0.63µM*
COc1ccccc1N1CCN(CCC(=O)Nc2cccc(F)c2)CC1	nt	2	nt	nt	nt	nt	nt
